Results on eight compounds are retold here after PubChem BioAssay (NCI).

This is part of a sample that, as a whole, favours compounds with a hit. Of some 83,000 tested, about 20% had one in any assay.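 Negative percent growth values reflect cell death: -40 means 40% of the cells present at the start died, and -100 means all died.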 Activity calls are given as the source filed them. Rule for the calls: active = growth percent below 10; inactive = the rest.

Test systems include SR leukemia; RPMI-8226 leukemia; OVCAR-8 ovarian; OVCAR-5 ovarian; OVCAR-4 ovarian; SK-OV-3 ovarian; IGROV1 ovarian; OVCAR-3 ovarian; HS 578T breast; NCI/ADR-RES ovarian; T-47D breast; BT-549 breast; MDA-MB-435 melanoma; SW-620 colon; HCT-116 colon; HCC-2998 colon; KM12 colon; MDA-MB-468 breast.
Test in all cases: NCI-60 one-dose screen, 48 h (100 = growth as untreated, 0 = no growth, -100 = all killed)
What all share (conditions): 10 µM unless noted

As for `COc1ccc(-c2nc3cc(C)ccc3n2CC(=O)N=Nc2c(O)[nH]c3ccc(Cl)cc23)cc1`, the growth in the experiment with SR leukemia was -7.22% (active); with RPMI-8226 leukemia it was 41.8% (inactive); in the experiment with OVCAR-8 ovarian, -74.8% (active); with OVCAR-5 ovarian, 3.51% (active); in the experiment on OVCAR-4 ovarian, -25.4% (active); with SK-OV-3 ovarian it was 13.7% (inactive). Moreover, the growth in the experiment on IGROV1 ovarian is 18.3% (inactive); in the experiment on OVCAR-3 ovarian, -13.8% (active); in the experiment on HS 578T breast, -2.87% (active); in the experiment on NCI/ADR-RES ovarian it was -30.8% (active); in the experiment with T-47D breast, 2.44% (active); in the experiment on BT-549 breast it was -43.7% (active). Besides, the growth in the experiment with MDA-MB-435 melanoma was -7.28% (active); with SW-620 colon, 12.4% (inactive); with HCT-116 colon, -65.4% (active); in the experiment on HCC-2998 colon it was -1.72% (active); with KM12 colon, 9.61% (active); with MDA-MB-468 breast, -42.6% (active).
Turning to `COc1ccc(-c2ccnc(SCc3cc4cc(OC)ccc4[nH]c3=O)n2)cc1`, the growth is 4.47% (active) in the experiment on SR leukemia; 9.3% (active) in the experiment on RPMI-8226 leukemia; 33.3% (inactive) in the experiment on OVCAR-8 ovarian; 46.8% (inactive) with OVCAR-5 ovarian; 43.3% (inactive) in the experiment on OVCAR-4 ovarian; 45.2% (inactive) with SK-OV-3 ovarian. Also, the growth was 33.3% (inactive) in the experiment on IGROV1 ovarian; 18.3% (inactive) with OVCAR-3 ovarian; 28.2% (inactive) in the experiment with HS 578T breast; -11.4% (active) with NCI/ADR-RES ovarian; 2.83% (active) with T-47D breast; -3.12% (active) in the experiment with BT-549 breast. Also, the growth in the experiment with MDA-MB-435 melanoma is 1.18% (active); in the experiment with SW-620 colon, 22.2% (inactive); in the experiment on HCT-116 colon, 11% (inactive); with HCC-2998 colon, 35% (inactive); in the experiment on KM12 colon, 24.2% (inactive); in the experiment with MDA-MB-468 breast it was -26.3% (active).
Turning to `COc1ccc2c(c1)c(-c1cc3nc(-c4cn(C)c5ncc(Br)cc45)cc(N)n3n1)cn2C`, the growth with SR leukemia is -6.89% (active); in the experiment on RPMI-8226 leukemia, -0.77% (active); with OVCAR-8 ovarian it was -48.8% (active); in the experiment on OVCAR-5 ovarian it was -47.6% (active); in the experiment with OVCAR-4 ovarian it was 17.3% (inactive); with SK-OV-3 ovarian, -55.6% (active). The growth was -25.8% (active) in the experiment on IGROV1 ovarian; -18.6% (active) with OVCAR-3 ovarian; -18.6% (active) in the experiment on HS 578T breast; -30.3% (active) with NCI/ADR-RES ovarian; -60.3% (active) in the experiment with T-47D breast; -78.5% (active) in the experiment on BT-549 breast. Moreover, the growth with MDA-MB-435 melanoma is -67.3% (active); in the experiment on SW-620 colon it was -64.1% (active); with HCT-116 colon it was -100% (active); with HCC-2998 colon, -94.3% (active); with KM12 colon, -61% (active); with MDA-MB-468 breast it was -81.4% (active).
On to `COc1c(F)ccc(C(=O)Nc2ccc3nc(NC(=O)C4CCCN(S(=O)(=O)c5ccc(Cl)cc5)C4)sc3c2)c1F` (centres undefined), for which the growth with SR leukemia is 44.8% (inactive); in the experiment with RPMI-8226 leukemia, 53.8% (inactive); in the experiment on OVCAR-8 ovarian, 97.2% (inactive); in the experiment with OVCAR-5 ovarian it was 97% (inactive); in the experiment with OVCAR-4 ovarian, 86.2% (inactive); in the experiment with SK-OV-3 ovarian, 97.2% (inactive). Also, the growth was 72.9% (inactive) in the experiment with IGROV1 ovarian; 92% (inactive) in the experiment on OVCAR-3 ovarian; 60.2% (inactive) with HS 578T breast; 74% (inactive) in the experiment with NCI/ADR-RES ovarian; 52.6% (inactive) in the experiment with T-47D breast; 62.4% (inactive) with BT-549 breast. Further, the growth with MDA-MB-435 melanoma was 101% (inactive); with SW-620 colon, 97.2% (inactive); in the experiment with HCT-116 colon, 65.3% (inactive); in the experiment on HCC-2998 colon, 103% (inactive); in the experiment on KM12 colon, 78.7% (inactive); in the experiment on MDA-MB-468 breast, 80.2% (inactive).
As for `COc1cccc(/C=C/c2nc3ccccc3c(=O)n2CC(=O)Nc2ccc(Cl)cc2)c1`, the growth is 79.7% (inactive) in the experiment on SR leukemia; 88.3% (inactive) with RPMI-8226 leukemia; 48.8% (inactive) in the experiment with OVCAR-8 ovarian; 73.5% (inactive) with OVCAR-5 ovarian; -11.4% (active) in the experiment on OVCAR-4 ovarian; 76.8% (inactive) with SK-OV-3 ovarian. The growth in the experiment on IGROV1 ovarian was 77.3% (inactive); with OVCAR-3 ovarian it was 35.5% (inactive); in the experiment with HS 578T breast, 32.8% (inactive); in the experiment with NCI/ADR-RES ovarian it was 69.3% (inactive); with T-47D breast, 6.29% (active); in the experiment on BT-549 breast, 86.8% (inactive). The growth in the experiment with MDA-MB-435 melanoma is 95.4% (inactive); with SW-620 colon, 68.1% (inactive); in the experiment on HCT-116 colon, 38.4% (inactive); with HCC-2998 colon it was 91% (inactive); in the experiment on KM12 colon it was 77.8% (inactive); in the experiment on MDA-MB-468 breast it was 108% (inactive).
`COc1c(F)ccc(C(=O)Nc2ccc3nc(NC(=O)C4CCCN(S(=O)(=O)c5ccc(C(F)(F)F)cc5)C4)sc3c2)c1F` (centres undefined): the growth is 43.4% (inactive) with SR leukemia; 54.3% (inactive) in the experiment with RPMI-8226 leukemia; 95.8% (inactive) in the experiment with OVCAR-8 ovarian; 100% (inactive) in the experiment on OVCAR-5 ovarian; 69.1% (inactive) with OVCAR-4 ovarian; 103% (inactive) with SK-OV-3 ovarian. Further, the growth is 70.5% (inactive) with IGROV1 ovarian; 78.2% (inactive) with OVCAR-3 ovarian; 51.4% (inactive) with HS 578T breast; 80% (inactive) in the experiment with NCI/ADR-RES ovarian; 59.7% (inactive) in the experiment on T-47D breast; 68.7% (inactive) in the experiment on BT-549 breast. The growth in the experiment on MDA-MB-435 melanoma was 94.2% (inactive); in the experiment with SW-620 colon, 95.1% (inactive); in the experiment with HCT-116 colon, 63.4% (inactive); with HCC-2998 colon, 99.2% (inactive); in the experiment with KM12 colon it was 75.2% (inactive); in the experiment with MDA-MB-468 breast, 104% (inactive).
For the compound `CCCCSc1nc(Nc2ccc(S(N)(=O)=O)cc2)c(C#N)c(-c2ccc(Cl)cc2)n1`, the growth was 19.4% (inactive) in the experiment with SR leukemia; 52.7% (inactive) with RPMI-8226 leukemia; -2.51% (active) with OVCAR-8 ovarian; 51.5% (inactive) with OVCAR-5 ovarian; 2.66% (active) in the experiment on OVCAR-4 ovarian; 30.4% (inactive) in the experiment with SK-OV-3 ovarian. Further, the growth is 37.5% (inactive) with IGROV1 ovarian; 54.1% (inactive) in the experiment on OVCAR-3 ovarian; 64.8% (inactive) in the experiment on HS 578T breast; 16.4% (inactive) with NCI/ADR-RES ovarian; 75.5% (inactive) with T-47D breast; 96.1% (inactive) in the experiment on BT-549 breast. The growth in the experiment with MDA-MB-435 melanoma was 56.2% (inactive); with SW-620 colon, 37.3% (inactive); in the experiment with HCT-116 colon it was 1.12% (active); in the experiment on HCC-2998 colon it was 64% (inactive); in the experiment with KM12 colon, 74.7% (inactive); in the experiment on MDA-MB-468 breast, 76% (inactive).
For `CC12CC[C@@H]3[C@]4(C)COC(c5cn[nH]c5-c5ccc(Br)cc5)O[C@@H]4CC[C@@]3(C)[C@@H]1CC(C1=CCOC1=O)O2` (some centres undefined), the growth in the experiment with SR leukemia was 40.6% (inactive); in the experiment on RPMI-8226 leukemia it was 24.9% (inactive); in the experiment with OVCAR-8 ovarian, 62.6% (inactive); in the experiment with OVCAR-5 ovarian, 81.5% (inactive); in the experiment with OVCAR-4 ovarian, 36.1% (inactive); in the experiment on SK-OV-3 ovarian, 73.5% (inactive). For the same compound, the growth in the experiment with IGROV1 ovarian is 50.3% (inactive); with OVCAR-3 ovarian, 56% (inactive); in the experiment on HS 578T breast it was 55.6% (inactive); in the experiment with NCI/ADR-RES ovarian it was 51.9% (inactive); in the experiment on T-47D breast, 16.3% (inactive); in the experiment on BT-549 breast it was 21.7% (inactive). Also, the growth in the experiment on MDA-MB-435 melanoma is 51.8% (inactive); with SW-620 colon, 62.1% (inactive); in the experiment on HCT-116 colon it was 23.4% (inactive); in the experiment on HCC-2998 colon, 55.8% (inactive); in the experiment on KM12 colon, 39% (inactive); with MDA-MB-468 breast it was 9.94% (active).
